# Measured values from PubChem BioAssay AID504832 (National Center for Advancing Translational Sciences (NCATS), 2011).
# Screen size: about 310,000 compounds; about 18,000 (5.8%) were called active. About 22% were inconclusive and are not listed. The call rests on the fitted dose curve; in most records, active means well fitted inhibition curve with a large enough effect; inconclusive means small, poorly fitted or top-dose-only effect, or another doubt; inactive means no such curve, though single readings can be large or run the other way. What follows is part of a selection rich in actives, with near analogues and random picks from the rest. Entries that show only a call come without a potency.
# Assay: Primary qHTS for delayed death inhibitors of the malarial parasite plastid, 48 hour incubation
# Details: P. falciparum luciferase growth in erythrocytes; series mostly up to 28.7 µM
# In short: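 Luciferase-expressing parasites in RBCs, 2% Hct / 0.1% parasitemia final; RPMI 1640 + 0.5% Albumax; 37 C, 5% CO2, one generation; luminescence read-out, lower signal = inhibition.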
# Potency means the concentration at half of the fitted maximal effect.
row,Structure (SMILES),Potency
1,C/C(=N\N(C)C)c1ccc(OCCOc2ccc([N+](=O)[O-])cc2)cc1,inactive
2,CCc1ccccc1N(CC(=O)NCC1CCCO1)C(=O)CCC(=O)Nc1nccs1 (stereo unspecified),inactive
3,COc1ccc(C(CCNCc2ccccc2F)c2ccc(F)cc2)cc1 (stereo unspecified),7.38 µM (active)
4,CCCCn1c(N)c(N(CC(C)C)C(=O)c2cnc(C)cn2)c(=O)[nH]c1=O,inactive
5,COc1cccc(NC(=O)[C@H](Cc2c[nH]c3ccccc23)NC(=O)[C@@H]2Cc3ccccc3CN2)c1,9.28 µM (active)
6,Cc1sc2ncnc(N3CCC(C(=O)Nc4ccc(F)cc4Cl)CC3)c2c1C,11.7 µM (active)
7,CCN1CCN(C2CCCCC2NS(=O)(=O)c2ccc(Cl)cc2)CC1 (stereo unspecified),inactive
8,CN(C)Cc1ccccc1C1(O)c2ccccc2CSc2ccccc21 (stereo unspecified),inactive
9,COc1ccc(C2=NS(=O)(=O)N(C)C(C(=O)NC(C)c3ccccc3)=C2)cc1 (stereo unspecified),inactive
10,COc1ccc(/C=C/c2c(-c3cccc(C)c3)oc3ccc(-c4ccc5c(c4)OCO5)cc23)cc1,inactive
11,COC(=O)CSc1nc2ccccc2c(=O)n1Cc1ccccc1,inactive
12,CCC(=O)Nc1ccc(C(=O)NNC(=O)c2ccc(Cl)cc2)cc1,inactive
13,CC(OC(=O)C1CC(=O)N(Cc2ccccc2)C1)C(=O)Nc1ccccc1[N+](=O)[O-] (stereo unspecified),inactive
14,CCOCCCNC(=S)Nc1ccc2nc(N3CCN(CC)CC3)cc(C)c2c1,inactive
15,CCc1ccc(-c2cc3c(=O)n(CC(=O)NCCCN4CCN(Cc5ccccc5)CC4)nc(C)n3n2)cc1,inactive
16,O=C(NCCc1ccccc1Cl)C1CCC(=O)N(CCCc2ccccc2)C1 (stereo unspecified),inactive
17,CCOc1ccc(OCC(=O)Nc2c3c(nn2C(C)(C)C)CS(=O)(=O)C3)cc1,inactive
18,O=C(CCS(=O)(=O)c1ccccc1)NC1CCCC1,inactive
19,COc1cc(C2/C(=C(\O)c3ccc4c(c3)CC(C)O4)C(=O)C(=O)N2c2nnc(C)s2)cc(OC)c1OC (stereo unspecified),inactive
20,O=C(Cn1nnc(-c2ccc3c(c2)OCO3)n1)NCc1ccco1,inactive
21,C/C(=N\NC(=O)c1nc(C)cc(C)n1)c1ccccc1,inactive
22,Cc1cc(S(=O)(=O)NC2CCCC2)ccc1-n1cnnn1,inactive

row,Structure (SMILES),Potency
1,COc1ccccc1OCC(=O)Nc1ccccc1C(=O)NC1CC1,inactive
2,COc1ccc(C(=O)NCC(=O)N/N=C/c2cccnc2)cc1,inactive
3,Cc1ccccc1OCCC(=O)OCC(=O)NCCc1ccc(S(N)(=O)=O)cc1,inactive
4,Cc1ccc(CNS(=O)(=O)c2ccc3c(c2)N(C)CCO3)cc1,inactive
5,COc1cc(OC)c(C(=O)NCc2ccc3c(c2)OCO3)cc1OC,inactive
6,CC(C)OC(=O)CN1C(=O)c2ccccc2C1=O,inactive
7,Cc1nn(C)c(C)c1NS(=O)(=O)c1ccc(OC(F)(F)F)cc1,inactive
8,C=CCn1c(=NC(=O)c2ccc(S(=O)(=O)N3CCCC3)cc2)sc2cc(NC(C)=O)ccc21,1.85 µM (active)
9,N#CCSc1nc(-c2ccccc2)nc2ccc(F)cc12,inactive
10,COc1ccccc1C(=O)NC(CCSC)C(=O)N1CCN(C(C)=O)CC1 (stereo unspecified),inactive
11,CCN(CC)c1ccc(C2C3CCCCC3(O)CCN2CC(=O)Nc2ccccc2)cc1 (stereo unspecified),inactive
12,COc1cc(NS(=O)(=O)c2ccc(NC(=O)c3ccc([N+](=O)[O-])cc3)cc2)ncn1,inactive
13,CCn1c(C(O)c2cc(OC)ccc2OC)nc2ccccc21 (stereo unspecified),inactive
14,COc1ccc(Nc2nc(NCc3ccco3)nc(N/N=C/c3ccccc3Cl)n2)cc1,10.4 µM (active)
15,Cc1c2cn[nH]c(=O)c2c(C)n1Cc1ccc(F)cc1,11.7 µM (active)
16,O=C(Nc1ccncc1)c1cc(-c2ccccn2)nc2ccc(Br)cc12,inactive
17,Oc1cccc(/C=N/Nc2ccc(Cl)nn2)c1O,0.415 µM (active)
18,CC(OC(=O)/C=C/c1ccccc1)C(=O)Nc1ccc(C(N)=O)cc1 (stereo unspecified),inactive
19,Cc1ccsc1C(=O)NC1CCCCC1C (stereo unspecified),inactive
20,Cc1cc(C)cc(NS(=O)(=O)Cc2ccccc2)c1,inactive
21,COc1ccccc1CNC(=O)C1CCN(C(=O)[C@@H]2Cc3ccccc3CN2)CC1,inactive
22,CCC(CC)c1nnc(NC(=O)C2=COCCO2)s1,inactive

row,Structure (SMILES),Potency
1,NS(=O)(=O)c1ccc(CNC(=O)c2cccc(S(=O)(=O)N3CCc4ccccc43)c2)cc1,14.7 µM (active)
2,O=C(Nc1ccc(N2C(=O)c3cccc4cccc(c34)C2=O)cc1)c1ccc(N2CCCCC2)c([N+](=O)[O-])c1,inactive
3,COCCn1c(SCc2nc3cc(OC)c(OC)cc3c(=O)[nH]2)nnc1-c1ccncc1,inactive
4,COc1ccccc1CNC(=O)CSc1nc(=O)n(Cc2ccncc2)c2c1CCC2,11.7 µM (active)
5,COc1ccc(-c2nnc3n2CCCCC3)cc1,inactive
6,COCCn1c(SCC(=O)Nc2ccccc2F)nc2c(c1=O)SCC2,inactive
7,Clc1ccc(N/N=C/c2cccs2)nn1,inactive
8,COc1ccc(C2=NN(C(=O)c3ccccc3C(=O)O)C(c3ccccc3O)C2)cc1 (stereo unspecified),inactive
9,CCC(=O)Nc1ccc2c(c1)nc(CCN1CCN(C)CC1)n2C,inactive
10,CCOc1ccc2[nH]c(=O)c(CN(CCCO)S(=O)(=O)c3ccc(F)cc3)cc2c1,inactive
11,COc1ccc(NC2CCCN(C(=O)c3ccncc3)C2)cc1 (stereo unspecified),inactive
12,COc1ccccc1C(=O)NC(=S)NC12CC3CC(CC(C3)C1)C2,inactive
13,Cc1ccc(Cn2c(=N)c(S(=O)(=O)c3ccc(C)cc3)cc3c(=O)n4ccccc4nc32)cc1,inactive
14,O=CN1CCN(C(=O)c2ccc(Br)o2)CC1,inactive
15,Cc1cc(C(=O)COC(=O)c2cccs2)c(C)n1-c1c(C)n(C)n(-c2ccccc2)c1=O,inactive
16,O=C(CN1CCOC1=O)N1CCCC(Nc2ccc(F)c(F)c2)C1 (stereo unspecified),inactive
17,COc1ccc(-n2cc(CN(C)Cc3n[nH]c(=O)[nH]3)c(-c3cccc(F)c3)n2)cc1,inactive
18,COc1cccc(-c2cc(C(=O)N3CCN(c4ccccc4OC)CC3)no2)c1,inactive
19,C#CC(C)(C)NC(=O)c1cnc(-c2ccccc2)nc1-c1ccccc1,inactive
20,COc1ccc(-c2c3c(=O)n(C)c(=O)n(C)c3cn2-c2cccc(OC)c2)cc1,11.7 µM (active)
21,O=C1NNC(c2ccccc2)=N/C1=C\c1ccc(Cl)cc1,6.57 µM (active)
22,Cc1c(CCC(=O)N[C@@H](CC(C)C)C(=O)O)c(=O)oc2c(C)c3oc4c(c3cc12)CCCC4,2.33 µM (active)
